In the library only some 21% were active in any assay of this set; here they are far more common.
Pf growth 48h = inhibits P. falciparum growth in the first generation, 48 h; P. falciparum luciferase growth in erythrocytes, 48 h; Potency, µM (highest dose often 28.7 µM), for the others: top-dose activity change, negative = inhibition, usual class: inhibitors; 5.9% of 310,000 active; note: potency is the fitted concentration of half-maximal effect; % is set by controls: 0 for no effect and ±100 for the full control effect
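Firefly luciferase activity from engineered P. falciparum reports growth; inhibitors lower the luminescent signal. Cultures contained 2% hematocrit erythrocytes at 0.1% final parasitemia.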
Pf growth 96h = P. falciparum growth inhibition at 96 hour, primary screen for plastid delayed-death inhibitors | P. falciparum luciferase reporter growth, 96 h | Potency, µM (doses to about 28.7 µM), without a hit: top-dose activity change, negative = inhibition, usual class: inhibitors | 6.9% of 320,000 active; note: potency is the fitted concentration of half-maximal effect; % is set by controls: 0 for no effect and ±100 for the full control effect
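P. falciparum expressing integrated firefly luciferase, in erythrocytes at 2% hematocrit, 0.05% parasitemia, incubated with compounds 96 h at 37 C, 5% CO2. Growth inhibition read as loss of luminescence; two-generation exposure targets delayed-death apicoplast inhibitors.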
SARS PLP yeast = inhibitors of SARS-CoV papain-like protease in yeast. S. cerevisiae expressing SARS-CoV PLpro, growth rescue. Potency, µM (highest dose often 32.9 µM), for the others: top-dose activity, positive = growth rescue, usual class: activators. 0.19% of 330,000 active; calls by dose curve; note: potency is the fitted concentration of half-maximal effect; 0% is about no effect; nearly all actives have a fitted effect of over 55% in size
Shiga inhibitor = Shiga toxin inhibition. inhibition, % at 38.7 µM. AID 2315. Vero cells, Shiga toxin protein synthesis inhibition reporter. 9.2% of 290,000 active; in the data active = inhibition mostly above about 28%, no sharp cut-off; inactive = mostly below about 43%; note: 0% is about no effect
CHX counter = counter-screen for Shiga toxin inhibitors: cycloheximide protein synthesis inhibition; cell reporter, cycloheximide protein synthesis inhibition counterscreen; AID 2314; 12% of 300,000 active; max response, %; in the data active = max response mostly above about 13%, no sharp cut-off; inactive = mostly below about 14%; note: read at 38.3 µM for the half of the compounds with a filed dose; 0% is about no effect
NS1 function inh = inhibitors of influenza NS1 protein function. Potency, µM (doses to about 46.1 µM), without a hit: top-dose activity, positive = more growth. 0.4% of 270,000 active; calls by dose curve; note: potency is the fitted concentration of half-maximal effect; actives are rising curves; nearly all actives have a fitted effect of over 50% in size
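Growth recovery, yeast-based: influenza A NS1 expressed in S. cerevisiae causes slow growth, and suppressors are detected by OD600. The parent strain without NS1 is used as positive control.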
Active calls of the source: *; i = inactive; ? = inconclusive; / = not tested or not shown; + = active, no number. Unless noted, calls come from the whole dose curve; as a rule, active = well fitted inhibition curve with a large enough effect; inconclusive = small, poorly fitted or top-dose-only effect, or another doubt; inactive = no such curve, though single readings can be large or run the other way.

SMILES	Pf growth 48h	Pf growth 96h	SARS PLP yeast	Shiga inhibitor	CHX counter	NS1 function inh
CC1Oc2ccccc2C(=O)N(CC(=O)c2ccc3c(c2)OCCO3)C1=O (stereo not given)	38.8%	74.6%	-3.6%	71.9*	30.4*	9.4%
CCOC(=O)Cc1csc(NC(=O)c2ccc3ncsc3c2)n1	85.4%	93.0%	-1.0%	83.3*	29.2*	4.1%
CC(=O)N1CCN(S(=O)(=O)c2ccc(F)c(Cl)c2)CC1	1.3%	-1.3%	-0.6%	-9.8	-2.5	/
COc1ccccc1C(=O)Nc1nnc(-c2ccccc2)s1	52.3%	-13.0%	-10.7%	/	34.9*	-30.4%
Cc1cc(C)cc(NC(=O)Nc2ccc(N3CCCCC3)cc2)c1	86.3%	36.7%	-2.0%	27.4	37.6*	-2.0%
O=C(CSc1nc2c(c(=O)[nH]1)CCCC2)Nc1ccc(Cl)cc1F	25.1%	/	-8.8%	24.1	5.3	0.8%
CC(=O)[C@@]1(O)CC[C@H]2C3CCC4=CC(=O)CC[C@]4(C)C3CC[C@@]21C (stereo not given in full)	/	/	/	/	/	3.1%
CCc1cc2ccc(C)c(C)c2nc1SCC(=O)NNC(=O)c1ccco1	-3.4%	13.0%	-3.6%	-8.7	-5.2	17.6%
CCOC(=O)[C@H]1[C@H]2COc3ccc(Cl)cc3[C@@H]2N2C(=O)c3cc(Cl)ccc3NC(=O)[C@@]12C	?	10.4µM*	-3.7%	/	/	/
O=C(c1ccc([N+](=O)[O-])cc1[N+](=O)[O-])n1cnc2ccccc21	-14.5%	0.0%	1.1%	10.7	-1.9	/
CC(=O)c1ccc(N2CCN(C(=O)c3ccc(Cn4c(=S)[nH]c5ccc(N6CCOCC6)cc5c4=O)cc3)CC2)cc1	?	67.6%	0.1%	59.2*	15.5	/
Nc1nonc1-c1noc(CCCOc2ccc(Cl)cc2Cl)n1	-23.1%	5.22µM*	0.3%	-2.7	1.3	9.1%
COc1cc([C@@H]2CC=C(C(=O)O)[C@H](c3ccc(Cl)cc3)N2S(=O)(=O)c2ccc(C)cc2)cc(OC)c1OC	9.28µM*	9.28µM*	1.5%	/	/	/
COCCCNC(=O)c1cc2cc3cc(OC)ccc3nc2o1	10.4µM*	-21.5%	-5.1%	18.9	19.7*	1.4%
Cc1ccsc1C(=O)N1CCCC(CCC(=O)N2CCN(c3ccccn3)CC2)C1 (stereo not given)	?	-13.5%	1.2%	-6.9	-2.3	-2.5%
COc1ccc(/C=N/NC(=O)c2ccccc2)cc1CN1CCN(c2ccc(F)cc2)CC1	3.2%	12.3%	2.4%	24.6	12.4*	-3.4%
CCOc1ccc(/C=C2\NC(=S)NC2=O)cc1	2.0%	-27.0%	-1.7%	44.0	8.9	-6.3%
c1ccc(CN2CCN(C3=Nc4cccc5cccc3c45)CC2)cc1	?	/	0.8%	47.8	17.9*	-50.5%
O=C(Cn1cnc2ccccc21)Nc1cc(C(F)(F)F)ccc1N1CCOCC1	4.65µM*	4.15µM*	0.6%	-6.1	-2.2	-6.3%
N#C/C(=C\c1ccccc1)C(=O)N1CCC(C(N)=O)CC1	-16.6%	-13.8%	0.4%	-5.5	0.7	13.1%
Fc1ccc(N2CCN(C3=Nc4cccc5cccc3c45)CC2)cc1	-17.7%	?	-0.3%	74.1*	24.3*	/
CCOc1ccc2nc(N3CCCC(C(=O)NCC4CCCO4)C3)sc2c1 (stereo not given)	90.5%	102.3%	-0.5%	75.1*	44.8*	2.0%
CCOc1cc(N2CCOCC2)c(OCC)cc1NC(=O)c1c(-c2ccccc2)noc1C	?	?	-1.5%	/	/	/
C[C@]12CC[C@H]3C(=CCc4cc(O)ccc43)[C@@H]1CCC2=O	?	?	-15.8%	33.5	15.5*	-24.5%
CCOC(=O)c1cc(CC)sc1NC(=O)CN1CCN(C(=O)c2ccco2)CC1	?	14.9%	-7.2%	-16.7	-7.1	-45.6%
SMILES	Pf growth 48h	Pf growth 96h	SARS PLP yeast	Shiga inhibitor	CHX counter	NS1 function inh
C=CCC[C@@H](Cc1ccc(F)cc1)C(=O)OC[C@@H](Cc1ccccc1)NC(=O)[C@H](CC=C)CC(=O)NCCO	/	/	-2.2%	/	/	/
CCOC(=O)C1=C(CN2CCN(C(=O)OCC)CC2)NC(=O)NC1c1ccc2c(c1)OCO2 (stereo not given)	?	24.3%	1.2%	10.9	8.0	/
CCOc1ccc(OCCC(=O)OCC(=O)Nc2ccc(C)c(S(=O)(=O)N3CCCCC3)c2)cc1	12.6%	-10.4%	-1.9%	/	/	/
COc1cccc(-n2c(O)c(C=Nc3c(C)n(C)n(-c4ccccc4)c3=O)c(=O)[nH]c2=O)c1	4.2%	37.7%	19.8%	-10.5	-5.6	4.5%
COc1ccc2cc(CCNC(=O)c3c(-c4ccccc4Cl)noc3C)c(=O)[nH]c2c1	-25.6%	?	3.4%	-4.5	10.8	-11.0%
Cc1cc(C)cc(-n2c(SCC(=O)NCc3ccc4c(c3)OCO4)nc3ccccc3c2=O)c1	?	?	3.8%	-8.7	-2.6	4.1%
NS(=O)(=O)c1ccc(NC(=O)NC2CC(=O)N(c3ccc4c(c3)OCCO4)C2)cc1 (stereo not given)	34.7%	-12.0%	-5.0%	/	/	/
Cc1ccc(S(=O)(=O)N/N=C\c2cc([N+](=O)[O-])ccc2Cl)cc1	21.4%	22.9%	6.1%	-8.5	1.6	6.3%
COc1ccc(OC)c(CN2CCN(C(=O)c3cccc(S(=O)(=O)Nc4ccc(C)cc4)c3)CC2)c1	10.4µM*	9.28µM*	-1.4%	/	/	/
CCOc1ccc(S(=O)(=O)n2cc(F)c(=O)[nH]c2=O)cc1	?	13.1µM*	-3.8%	-18.4	4.1	-7.0%
CCOC(=O)C1CCN(c2cc3c(cc2NC(=O)c2ccc(OC)c(OC)c2)n(C)c(=O)n3C)CC1	8.28µM*	?	-1.5%	-4.7	2.4	-0.7%
O=S(=O)(CCN1CCOCC1)c1ccc(Oc2ccc(S(=O)(=O)CCN3CCOCC3)cc2)cc1	-23.5%	?	-2.5%	-2.8	-2.3	1.2%
Cc1ccc(S(=O)(=O)Cn2nnnc2C(C(C)C)N2CCC(C(N)=O)CC2)cc1 (stereo not given)	8.3%	?	-6.7%	7.3	-4.5	-9.7%
COc1cc(C(=O)NC(C)c2cnn(-c3ccccc3C)c2C)cc(OC)c1OC (stereo not given)	?	7.1%	1.1%	41.2	14.7*	2.6%
Cc1cc(C)c(S(=O)(=O)NC2CC3CCC2C3)c(C)c1 (stereo not given)	13.3%	?	-14.1%	/	-0.9	-130.9%
CC1(C)Cc2c(C#N)c(N3CCCC3)nc(-c3ccco3)c2CO1	/	?	0.2%	-9.5	-2.1	-59.9%
O=C(CNS(=O)(=O)c1c(Cl)cccc1Cl)OCc1csc(-c2ccccc2)n1	30.2%	61.2%	-46.2%	12.0	18.4*	-34.9%
COc1ccc(C2=NN(c3nc(-c4ccccc4)c(CC(=O)O)s3)C(c3ccco3)C2)cc1 (stereo not given)	-8.8%	?	-6.9%	47.7*	17.9*	25.0%
O=C(c1ccc(CS(=O)Cc2cccc(Cl)c2)o1)N1CCN(C2CCCCC2)CC1 (stereo not given)	-1.8%	14.4%	-0.6%	-3.7	-0.9	5.1%
O=C(CSc1nnc(Cc2ccsc2)o1)c1ccccc1	46.6%	35.3%	-0.4%	54.8	21.3*	6.5%
